{"source": "PubChem BioAssay AID504340", "about": "(NMMLSC, 2011)", "note": "Unmarked numbers belong to inactive results. Activity calls are given as the source filed them.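 Rule for the calls: active = GFP response above 150% of the DMSO control; inconclusive = Under 70 cell events counted for a yeast strain; inactive = the rest.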", "data": [{"test": "yeast TOR pathway CIT2-GFP reporter retest – flow cytometry, third cherry pick, single plex, confirmation (AID 504340);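 note: median GFP fluorescence over all cells with no mother versus daughter split; sample signal as a ratio to the plate DMSO mean so 100% equals DMSO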", "conditions": "S. cerevisiae CIT2-GFP strain, 3 h, at 10 µM, stronger effect = higher value", "values": [{"smiles": "Cc1cc(C)c2ccc(C(=O)O)nc2c1O", "GFP response vs DMSO": "88%"}, {"smiles": "CCc1sc(C(=O)Nc2nc(-c3ccccn3)cs2)cc1C", "GFP response vs DMSO": "109%"}, {"smiles": "Cc1nc2c(O)cccc2cc1CO", "GFP response vs DMSO": "101%"}, {"smiles": "Cn1c(NCCCO)nc2c(c1=O)C1(CCCCC1)Cc1ccccc1-2", "GFP response vs DMSO": "117%"}, {"smiles": "O=C(Nc1ccccc1Cl)ON=C1c2ccccc2-c2ccccc21", "GFP response vs DMSO": "116%"}, {"smiles": "CCC(C)Nc1nc(N)c([N+](=O)[O-])c(Nc2ccccc2OC)n1", "note": "(centres undefined)", "GFP response vs DMSO": "114%"}, {"smiles": "Cn1cccc1C(=O)Nc1nc(-c2ccccn2)cs1", "GFP response vs DMSO": "106%"}, {"smiles": "CC(=O)Nc1ccc(-c2nc3cc(Cl)ccc3o2)cc1", "GFP response vs DMSO": "91.2%"}, {"smiles": "Cc1cn2c(N)c(C=C3C=C(Cl)C(=O)C(Cl)=C3)c(=O)nc2s1", "GFP response vs DMSO": "101%"}, {"smiles": "COCCCNc1nc(N)c([N+](=O)[O-])c(Nc2cc(OC)ccc2OC)n1", "GFP response vs DMSO": "106%"}, {"smiles": "NC(=O)c1ccnc2c(O)cccc12", "GFP response vs DMSO": "101%"}, {"smiles": "Cc1nc(Nc2ccc(Cl)cc2)c(C#N)c(=O)[nH]1", "GFP response vs DMSO": "107%"}, {"smiles": "CC(C)Nc1ncnc2ccc(Br)cc12", "GFP response vs DMSO": "96.1%"}, {"smiles": "O=C(/C=C/Nc1cccc(O)c1)c1ccccc1", "GFP response vs DMSO": "111%"}, {"smiles": "COc1cccc(N/C(C)=C/C(=O)c2ccc(Br)cc2)c1", "GFP response vs DMSO": "104%"}, {"smiles": "N#Cc1c(N)nc(N)nc1Nc1ccc(Br)cc1", "GFP response vs DMSO": "99.3%"}, {"smiles": "CC(=O)NC(C)c1cc(Cl)c2cccnc2c1O", "note": "(centres undefined)", "GFP response vs DMSO": "97.7%"}, {"smiles": "Cc1cccc(Nc2cc(=O)[nH]c(=O)[nH]2)c1", "GFP response vs DMSO": "94.5%"}, {"smiles": "C=CCNc1ncnc2ccccc12", "GFP response vs DMSO": "103%"}, {"smiles": "COc1ccc(N/C(C)=C/C(=O)c2ccccc2)cc1", "GFP response vs DMSO": "94.5%"}, {"smiles": "O=C(O)c1ccc2cccnc2c1O", "GFP response vs DMSO": "88%"}, {"smiles": "Cc1cccc(C)c1Nc1ncnc(N)c1[N+](=O)[O-]", "GFP response vs DMSO": "103%"}, {"smiles": "COc1cccc(OCc2cc(C(=O)N3CCN(C)C(c4ccccc4)C3)no2)c1", "note": "(centres undefined)", "GFP response vs DMSO": "97.7%"}, {"smiles": "O=C(O)c1ccc2cccc(O)c2n1", "GFP response vs DMSO": "109%"}, {"smiles": "C[n+]1cccc2c(Br)ccc([O-])c21", "GFP response vs DMSO": "97.7%"}, {"smiles": "O=C(N/N=C/c1ccccc1F)c1cccc2ccccc12", "GFP response vs DMSO": "104%"}, {"smiles": "COc1ccc(NC(=O)O/N=C2/CCCc3ccc(OC)cc32)cc1", "GFP response vs DMSO": "104%"}, {"smiles": "CC1=CN2C(=N)/C(=C/c3ccc([N+](=O)[O-])o3)C(=O)N=C2S1", "GFP response vs DMSO": "1030% (active)"}, {"smiles": "O=C(Nc1ccccc1)O/N=C1/CCCc2occc21", "GFP response vs DMSO": "103%"}, {"smiles": "COc1ccccc1Nc1nc(NCCO)nc(N)c1[N+](=O)[O-]", "GFP response vs DMSO": "111%"}, {"smiles": "CN(C)CCCNc1cc(O)c2ncccc2c1", "GFP response vs DMSO": "112%"}, {"smiles": "COC1=C/C(=C/c2c(N)n3cc(C)sc3nc2=O)C=CC1=O", "GFP response vs DMSO": "124%"}, {"smiles": "O=C(Nc1nc(-c2ccccn2)cs1)c1ccccc1-n1cnnn1", "GFP response vs DMSO": "103%"}, {"smiles": "CC(=O)C(Cl)C(=O)Nc1ccccc1", "note": "(centres undefined)", "GFP response vs DMSO": "121%"}, {"smiles": "COc1cc(=O)n(C)c2c(O)cccc12", "GFP response vs DMSO": "92.8%"}, {"smiles": "Cc1cc(C)c2ccc(N)nc2c1O", "GFP response vs DMSO": "99.3%"}, {"smiles": "CCN(CC)C(=O)Oc1ccnc2cc(Cl)ccc12", "GFP response vs DMSO": "107%"}, {"smiles": "COc1ccc(N/C=C/C(=O)c2ccc(Cl)cc2)cc1", "GFP response vs DMSO": "107%"}, {"smiles": "C/C(=C\\C(=O)c1ccccc1)Nc1ccc(O)cc1", "GFP response vs DMSO": "103%"}]}]}
